Screens from PubChem.
Pf Dd2 inh: blocks in vitro growth of P. falciparum Dd2; P. falciparum Dd2 growth, SYBR Green, 72 h; AID 1347417; 120,000 compounds, 4.3% hits; Potency, µM (top dose mostly 28.9 µM), for inactives: top-dose activity, negative = inhibition, most hits filed as inhibitors; active means well fitted inhibition curve with a large enough effect;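 further: plate controls were DMSO vehicle for no effect and reference drug for full effect; nearly all actives have a fitted effect of over 65% in size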
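Infected erythrocytes (Dd2, 0.3% parasitemia, 2.5% hematocrit final) are added to compound in RPMI-1640/Albumax II medium, grown 72 h at 37C in low oxygen, then lysed with saponin/Triton-X containing SYBR Green and read by fluorescence.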
* = called active by the depositor; i = inactive; [ ] = another dose, or the depositor's remark. The sample as a whole holds a higher share of hits than the screen did. Potency means the concentration at half of the fitted maximal effect.

SMILES | Pf Dd2 inh
O=C1c2c(nc(COc3ccc(F)cc3)n2Cc2ccccc2)NCCN1Cc1ccccc1 | i
O=C(NC[C@H]1O[C@@H](CO)[C@@H](O)[C@H]1N1CCN(c2ccc(F)cc2)CC1)c1cccs1 | -10.6%
N#Cc1ccc(O[C@@H]2CCOC[C@H]2NC(=O)CN2CCOC2=O)cc1 | -3.4%
CCN1c2cc(C(=O)Nc3ccc(Br)c(C)c3)ccc2C(=O)N2CCCCC21 (stereo not drawn) | 5.62µM*
O=C(NCc1ccc(F)cc1)C1CCc2nnc(-c3ccc(Cl)nc3)n21 (stereo not drawn) | 7.08µM*
Cc1ccccc1-c1cnc2[nH]cc(CC(=O)Nc3ccn(C)n3)c2c1 | -10.3%[44.1 µM]
O=C(Nc1ccccc1)[C@@H]1C[C@@H](c2ccc(F)cc2)N([S+](=O)([O-])c2cccnc2)C1 | 9.6%[44.1 µM]
COc1ccc(NC(=O)N[C@H]2[C@H](O)[C@@H](N3CCC(C(N)=O)CC3)[C@@H]3OC[C@H]2O3)cc1 | -28.9%[44.1 µM]
COc1ccc(S(=O)(=O)Nc2ccc(C)n(CC(=O)NC(C)C)c2=O)cc1 | i
Cc1nn2c(c1-c1cccnc1N1CCOCC1)N(CC1CC1)CCC2 | i
O=C(c1coc(CN2CCOCC2)c1)N1CCC2(CC1)[C@H](O)C[C@@H]2O | -10.7%
Cc1cc(-c2nc(-c3c(C)noc3C)cc3cc(C)oc23)ccn1 | 11.2µM*
COCCN1C[C@H]2CN(C(=O)NCc3ccccc3)CCN2C1=O | -9.5%[44.1 µM]
CN1C(=O)CCC2(CNC(=O)c3ccccc3)CCC=C12 (stereo not drawn) | 10.7%
CC(=O)N1CCn2c(nnc2-c2ccccc2)C1 | 14.6%[44.1 µM]
N#Cc1cccc(NC(=O)O[C@@H]2CO[C@H]3[C@@H]2OC[C@@H]3Nc2nccc(-c3cccc(C#N)c3)n2)c1 | i
Cc1ccc(-n2c3c(c(=O)[nH]c2=O)C(NS(=O)(=O)c2ccc(C)cc2)(C(F)(F)F)C(=O)N3)cc1 (stereo not drawn) | 22.2%
Cc1[nH]c2ccccc2c1C(c1ccccc1)c1ccc(Cl)s1 (stereo not drawn) | 8.91µM*
COc1ccc(CN2C(=O)[C@@H]3C[C@@H](CN3Cc3ccccc3)Oc3ccccc32)cc1 | -50.9%[44.1 µM]
COc1ccc(C(=O)N2CCOC[C@H](Oc3ccc(C(F)(F)F)cc3)C2)cc1 | -22.9%[44.1 µM]
Cc1cc(C)c(C(=O)NCC(N)=O)c(=O)[nH]1 | -11.1%
COc1cccc(CN2CCc3c(cc(C(=O)N4CCN(CC(C)C)CC4)n3C)C2)c1 | 6.31µM*
CC(=O)N1CCN(C(=O)C[C@@H]2CCNC[C@@H]2Cc2cc(CN3CCOCC3)on2)CC1 | 20.9%[44.1 µM]
Cn1cccc1C(=O)N1CCn2c(nnc2[C@@H]2C[C@@H](O)CN2Cc2ccccc2)C1 | -16.3%
CCN(CC)c1ccc(C2C(C(N)=O)=C(C)Nc3ncnn32)cc1 (stereo not drawn) | 33.3%
SMILES | Pf Dd2 inh
CCC(CC)NC(=O)C1CCCN(S(=O)(=O)c2ccccc2)CCC(=O)NCC1 (stereo not drawn) | -4.5%
CCc1cccc(NC(=O)c2c(C)oc3nc(C)nc(N4CCCC4)c23)c1 | -8.7%
Cc1oc2c(c1C(=O)NCCc1ccncc1)CN(C)CC2 | -19.5%
COc1cc(CN2CCN(Cc3cccc(SC)c3)CC2CCO)cc(OC)c1 (stereo not drawn) | -6.3%
O=C(NCCOc1ccccc1)c1nc2c(o1)CCN(Cc1cccc(F)c1)CC2 | i
CCc1noc(-c2cccn3c(CNC(=O)COc4ccc(F)cc4)nnc23)n1 | 0.708µM*
COc1ccc(F)cc1-c1ccc(C(=O)O)cc1 | i
CCN1c2cc(C(=O)NCc3ccncc3)ccc2C(=O)N2CCCCC21 (stereo not drawn) | 28.9%
O=C(C1CCCC1)N1CC2(CCN(Cc3ccc(Cl)cc3)C2)Cc2ccccc21 (stereo not drawn) | 14.1µM*
CN(C)[C@@H]1CN(C(=O)C2CCCC2)CC[C@@H]1CO | -10.7%
Cn1cc(-c2cc3n(n2)CCC(=O)N3CCCC(=O)Nc2ccc(Cl)cc2)c2ccccc21 | 1.7%
Cc1nn2c(c1-c1ccccc1Oc1ccccc1)N(CC1CCOCC1)CCC2 | 7.94µM*
COc1ccc(C)cc1NC(=O)Cn1cccc1-c1nc(-c2ccc3c(c2)OCO3)no1 | i
CCOc1ccccc1CNC(=O)c1ccc2c(c1)N(Cc1ccc(C)cc1)CCS2 | -2.9%
Cc1ccc(NC(=O)c2nc(S(=O)(=O)Cc3ccc(F)cc3)ncc2Cl)cc1C | 42.9%[5.79 µM]
O=C(CN1C(=O)NC2(CCCCC2)C1=O)Nc1cccc(C(F)(F)F)c1 | -22.9%
CCOC(=O)c1ccc(NC(=O)CC2Nc3cccc4cccc(c34)NC2=O)cc1 (stereo not drawn) | 10µM*
COc1ccc(Nc2cc(C(=O)NC3CCCC3)c3ccccc3n2)cc1 | 4.4%
CCOc1ccc(CCCNC(=O)c2c(C)cc(C)n(C)c2=O)cc1OCC | 8.6%
COc1ccc(NC(=O)Cn2cccc2-c2nc(-c3ccc(F)cc3)no2)cc1 | 2.51µM*
O=C(c1ccncc1)N1CCN(C(=O)c2nnn3c2COC(c2ccc(Cl)cc2)C3)CC1 (stereo not drawn) | -0.7%
COc1ccc(NC(=O)c2oc3c(c2C)-c2nn(Cc4c(F)cccc4Cl)cc2CC3)c(OC)c1 | i
Cc1ccc(CNC(=O)CN(c2ccc(C)cc2)S(=O)(=O)c2c(C)nn(C)c2C)cc1 | 29.1%
CCCCCC(=O)Nc1nc2c(s1)C[C@@H]1[C@](C)(CO)[C@H](O)CC[C@@]1(C)[C@@H]2CC(=O)N(C)Cc1ccccc1 | i
Cc1cccc(C(=O)N2CCCCCCNC(=O)CC2)c1 | -14.1%
SMILES | Pf Dd2 inh
CCNC(=O)N(C1CC1)C1CCOC2(CCN(C(=O)CCc3ccc(OC)cc3)CC2)C1 (stereo not drawn) | 12.9%
O=C(Nc1ccc(-c2nnc3n2CCCC3)cc1)c1ccc(Cl)cc1 | 5.01µM*
CN(C)C(=O)c1ccc(-c2ncc3c(n2)OCCN(CC2CC2)C3=O)cc1 | i
CCOC(=O)C1(Cc2ccc(Cl)cc2)CCN(C(=O)c2ccc(C)s2)CC1 | -14.6%
Cc1ccc(NC(=O)C2CCCN(c3nnc(C)c4c(C)n(-c5ccccc5)nc34)C2)cc1Cl (stereo not drawn) | 24.4%
CCOC(=O)C1(Cc2ccccc2Cl)CCN(Cc2cccc3c2OCO3)CC1 | 8.91µM*
O=C(O)C1(Oc2ccc3ccccc3c2)CCN(Cc2ccc(CO)o2)CC1 | -6.3%
O=C(Nc1ccc2ncnc(N3CCCC3)c2c1)c1ccc(OC(F)(F)F)cc1 | -20.0%
C[C@H](c1ccccc1)N1C(=O)[C@@H]2CN(C(=O)CC(C)(C)CC(=O)O)CCN2C1=O | i
CC(C)n1cc(CN2CCc3n[nH]c(=O)n3CC2)cn1 | 2.0%
COCc1ccc2c(c1)c(OC(C)(C)C(=O)NCC1CC1)nn2Cc1ccccc1 | 4.47µM*
CCn1c(-c2ccc(S(=O)(=O)N3CCOCC3)cc2)csc1=Nc1ccc(C)c(Cl)c1 | -20.3%
CN(C)c1nc2c(c(=O)[nH]1)CCN(Cc1ccc(Cl)cc1)CC2 | -3.8%[5.79 µM]
COCC1CCN(C(=O)[C@@H]2CN(c3cnccn3)C[C@H]2COC)CC1 | -4.8%
